Assay results as given in PubChem BioAssay AID1159580 (chemical genetic matrix, 2015).
About 2,000 (36%) of roughly 5,500 compounds were called active. Another 18% or so got no clear call; they are omitted. No stated cut-off is given here; in the data, active means normalized growth mostly below about 0.91 (no sharp cut-off); inconclusive means no clear call, values can overlap the other calls; inactive means mostly above about 0.92. This is one part of the list.

Assay: chemical genetic growth profiling, strain panel (AID 1159580);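 further: tested at 20 µM; growth read once vehicle control cultures reached saturation at 30 °C; 1 = growth at the plate median or of vehicle wells; lower values mean less growth of the strain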
Conditions: growth OD

Measured: normalized growth

CC(=O)N1CCN(c2ccc(OCC3CO[C@](Cn4ccnc4)(c4ccc(Cl)cc4Cl)O3)cc2)CC1 (some centres undefined)
inactive: S. cerevisiae deletion strains, locus YKL009W, strain mrt4, hits give low values 0.994 | S. cerevisiae deletion strains, locus YOL012C, strain htz1 0.25 | S. cerevisiae deletion strains, locus YPR141C, strain kar3, hits give low values 0.971
active: S. cerevisiae deletion strains, locus YJL187C, strain SWE1, hits give low values 0.0925 | S. cerevisiae deletion strains, locus YJR043C, strain POL32, hits give low values 0.094 | S. cerevisiae deletion strains, locus YJR066W, strain TOR1, hits give low values 0.0283 | S. cerevisiae deletion strains, locus YJR075W, strain HOC1, hits give low values 0.0852 | S. cerevisiae deletion strains, locus YKL068W, hits give low values 0.931 | S. cerevisiae deletion strains, locus YKL085W, strain MDH1 (second series), hits give low values 0.795 | S. cerevisiae deletion strains, locus YKL085W, strain MDH1, hits give low values 0.795 | S. cerevisiae deletion strains, locus YKL160W, strain elf1, hits give low values 0.104 | S. cerevisiae deletion strains, locus YKL190W, strain CNB1, hits give low values 0.0638 | S. cerevisiae deletion strains, locus YKR001C, strain vps1, hits give low values 0.112 | S. cerevisiae deletion strains, locus YKR026C, strain gcn3, hits give low values 0.168 | S. cerevisiae deletion strains, locus YKR091W, strain srl3, hits give low values 0.108 | S. cerevisiae deletion strains, locus YLL001W, strain dnm1, hits give low values 0.102 | S. cerevisiae deletion strains, locus YLL026W, hits give low values 0.0778 | S. cerevisiae deletion strains, locus YLL041C, strain sdh2, hits give low values 0.0858 | S. cerevisiae deletion strains, locus YLR027C, strain aat2, hits give low values 0.0792 | S. cerevisiae deletion strains, locus YLR039C, strain RIC1, hits give low values 0.444 | S. cerevisiae deletion strains, locus YLR058C, strain SHM2, hits give low values 0.072 | S. cerevisiae deletion strains, locus YLR102C, strain apc9, hits give low values 0.0929 | S. cerevisiae deletion strains, locus YLR113W, strain HOG1, hits give low values 0.16 | S. cerevisiae deletion strains, locus YLR221C, strain rsa3, hits give low values 0.0852 | S. cerevisiae deletion strains, locus YLR258W, strain gsy2, hits give low values 0.0919 | S. cerevisiae deletion strains, locus YLR262C, strain YPT6 (second series), hits give low values 0.314 | S. cerevisiae deletion strains, locus YLR262C, strain YPT6, hits give low values 0.523 | S. cerevisiae deletion strains, locus YLR268W, strain sec22, hits give low values 0.0953 | S. cerevisiae deletion strains, locus YLR320W, strain mms22, hits give low values 0.104 | S. cerevisiae deletion strains, locus YLR330W, strain CHS5, hits give low values 0.0775 | S. cerevisiae deletion strains, locus YLR342W, strain FKS1 (second series), hits give low values 0.0863 | S. cerevisiae deletion strains, locus YLR342W, strain FKS1, hits give low values 0.0875 | S. cerevisiae deletion strains, locus YLR357W, strain rsc2, hits give low values 0.231 | S. cerevisiae deletion strains, locus YLR370C, strain arc18, hits give low values 0.0894 | S. cerevisiae deletion strains, locus YLR371W, strain rom2, hits give low values 0.104 | S. cerevisiae deletion strains, locus YLR384C, strain iki3, hits give low values 0.0857 | S. cerevisiae deletion strains, locus YLR418C, strain cdc73, hits give low values 0.123 | S. cerevisiae deletion strains, locus YML016C, strain PPZ1, hits give low values 0.0722 | S. cerevisiae deletion strains, locus YML032C, strain rad52, hits give low values 0.112 | S. cerevisiae deletion strains, locus YML120C, strain ndi1, hits give low values 0.0823 | S. cerevisiae deletion strains, locus YML124C, strain tub3, hits give low values 0.0927 | S. cerevisiae deletion strains, locus YMR058W, strain fet3, hits give low values 0.0959 | S. cerevisiae deletion strains, locus YMR078C, strain ctf18, hits give low values 0.112 | S. cerevisiae deletion strains, locus YMR125W, strain sto1, hits give low values 0.102 | S. cerevisiae deletion strains, locus YMR129W, hits give low values 0.0847 | S. cerevisiae deletion strains, locus YMR205C, strain PFK2, hits give low values 0.141 | S. cerevisiae deletion strains, locus YMR223W, strain ubp8, hits give low values 0.105 | S. cerevisiae deletion strains, locus YMR231W, strain pep5, hits give low values 0.403 | S. cerevisiae deletion strains, locus YMR263W, strain SAP30, hits give low values 0.157 | S. cerevisiae deletion strains, locus YMR307W, strain GAS1, hits give low values 0.159 | S. cerevisiae deletion strains, locus YNL067W, strain RPL9B, hits give low values 0.0729 | S. cerevisiae deletion strains, locus YNL071W, strain lat1, hits give low values 0.0698 | S. cerevisiae deletion strains, locus YNL183C, strain NPR1, hits give low values 0.0744 | S. cerevisiae deletion strains, locus YNL209W, strain ssb2, hits give low values 0.195 | S. cerevisiae deletion strains, locus YNL233W, strain BNI4, hits give low values 0.0732 | S. cerevisiae deletion strains, locus YNL248C, strain rpa49, hits give low values 0.0896 | S. cerevisiae deletion strains, locus YNL250W, strain rad50, hits give low values 0.896 | S. cerevisiae deletion strains, locus YNL271C, strain bni1, hits give low values 0.906 | S. cerevisiae deletion strains, locus YNL298W, strain CLA4, hits give low values 0.246 | S. cerevisiae deletion strains, locus YNL307C, strain MCK1, hits give low values 0.0791 | S. cerevisiae deletion strains, locus YNL322C, strain KRE1 (second series), hits give low values 0.115 | S. cerevisiae deletion strains, locus YNR049C, strain mso1, hits give low values 0.0955 | S. cerevisiae deletion strains, locus YNR052C, strain pop2, hits give low values 0.144 | S. cerevisiae deletion strains, locus YOL147C, strain pex11, hits give low values 0.0768 | S. cerevisiae deletion strains, locus YOR001W, strain rrp6, hits give low values 0.0988 | S. cerevisiae deletion strains, locus YOR061W, strain CKA2, hits give low values 0.125 | S. cerevisiae deletion strains, locus YOR069W, strain VPS5, hits give low values 0.0927 | S. cerevisiae deletion strains, locus YOR070C, strain gyp1, hits give low values 0.0793 | S. cerevisiae deletion strains, locus YOR080W, strain dia2, hits give low values 0.096 | S. cerevisiae deletion strains, locus YOR083W, strain WHI5, hits give low values 0.136 | S. cerevisiae deletion strains, locus YOR106W, strain vam3, hits give low values 0.116 | S. cerevisiae deletion strains, locus YOR136W, strain idh2, hits give low values 0.112 | S. cerevisiae deletion strains, locus YOR144C, strain elg1, hits give low values 0.0877 | S. cerevisiae deletion strains, locus YOR184W, strain ser1, hits give low values 0.0917 | S. cerevisiae deletion strains, locus YOR231W, strain MKK1, hits give low values 0.157 | S. cerevisiae deletion strains, locus YOR265W, strain rbl2, hits give low values 0.0927 | S. cerevisiae deletion strains, locus YOR270C, strain vph1, hits give low values 0.112 | S. cerevisiae deletion strains, locus YOR290C, strain snf2, hits give low values 0.0982 | S. cerevisiae deletion strains, locus YOR316C, strain cot1, hits give low values 0.0844 | S. cerevisiae deletion strains, locus YPL051W, strain arl3, hits give low values 0.141 | S. cerevisiae deletion strains, locus YPL078C, strain atp4, hits give low values 0.0953 | S. cerevisiae deletion strains, locus YPL106C, strain sse1, hits give low values 0.137 | S. cerevisiae deletion strains, locus YPL240C, strain hsp82, hits give low values 0.09 | S. cerevisiae deletion strains, locus YPL256C, strain CLN2, hits give low values 0.182 | S. cerevisiae deletion strains, locus YPR119W, strain clb2, hits give low values 0.105 | S. cerevisiae deletion strains, locus YPR163C, strain tif3, hits give low values 0.105 | S. cerevisiae deletion strains, locus YPR167C, strain met16, hits give low values 0.1 | S. cerevisiae deletion strains, strain wtn01, hits give low values 0.0951 | S. cerevisiae strains, strain wild type, hits give low values 0.0668
